Hits are enriched below; roughly 19% of the tested compounds scored in any of these assays.
SARS PLP yeast = blocks SARS-CoV papain-like protease in a yeast assay; Potency, µM (doses to about 32.9 µM), without a hit: at the top dose activity, positive = growth rescue, usual class: activators; S. cerevisiae expressing SARS-CoV PLpro, growth rescue; 0.19% of 330,000 active; calls by dose curve; also: potency is read from the fitted curve at half-maximal effect; 0% is about no effect; nearly all actives have a fitted effect of over 55% in size
Pf growth 96h = P. falciparum growth inhibition at 96 hour, primary screen for plastid delayed-death inhibitors | P. falciparum luciferase reporter growth, 96 h | Potency, µM (titrated, usually from 28.7 µM), for the others: top-dose activity change, negative = inhibition, usual class: inhibitors | 6.9% of 320,000 active | AID 504834; also: potency is read from the fitted curve at half-maximal effect; % is scaled to controls: 0 for no effect and ±100 for the full control effect
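Two-generation exposure (96 h) targets delayed-death phenotype. Reporter parasites carrying integrated firefly luciferase, in red cells at 2% hematocrit and 0.05% parasitemia final, kept at 37 C, 5% CO2; luminescence loss indicates inhibition.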
AMA1-RON2 inh = inhibitors of Plasmodium falciparum AMA1-RON2 interaction | AlphaScreen AMA1-biotinylated RON2 peptide binding | Potency, µM (titrated, usually from 58.2 µM), for the others: top-dose activity change, negative = inhibition, usual class: inhibitors | 0.2% of 360,000 active | AID 720542;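 also: potency is read from the fitted curve at half-maximal effect; 0% = vehicle wells and -100% = peptide control; nearly all actives have a fitted effect of over 45% in size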
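AMA1 (3D7) with his tag at 25 nM final met compounds first, then biotinylated RON2 peptide at 25 nM; detection used donor plus acceptor beads, 10 µg/mL apiece, read by AlphaScreen after 30 min at room temperature.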
Pf growth 48h = P. falciparum growth inhibition at 48 hours (one generation). P. falciparum luciferase growth in erythrocytes, 48 h. Potency, µM (top dose mostly 28.7 µM), for the others: at the top dose activity change, negative = inhibition, usual class: inhibitors. 5.9% of 310,000 active. AID 504832; also: potency is read from the fitted curve at half-maximal effect; % is scaled to controls: 0 for no effect and ±100 for the full control effect
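Parasite viability was followed by luminescence of a genomically integrated firefly luciferase. Cultures held 0.1% parasitemia at 2% hematocrit (final), incubated under 5% CO2 at 37 C.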
CHX counter = counter-screen for Shiga toxin inhibitors: cycloheximide protein synthesis inhibition; AID 2314; 12% of 300,000 active; cell reporter, cycloheximide protein synthesis inhibition counterscreen; max response, %; in the data active = max response mostly above about 13%, no sharp cut-off; inactive = mostly below about 14%; also: read at 38.3 µM for the half of the compounds with a filed dose; 0% is about no effect
Shiga inhibitor = inhibitors of Shiga toxin in Vero cells; Vero cells, Shiga toxin protein synthesis inhibition reporter; inhibition, % at 38.7 µM; 9.2% of 290,000 active; AID 2315; in the data active = inhibition mostly above about 28%, no sharp cut-off; inactive = mostly below about 43%; also: 0% is about no effect
Numbers without * were called inactive; ? = inconclusive; . = no result shown; [ ] = another dose, or the depositor's remark. Unless noted, calls follow the shape of the dose curve; as a rule, active = well fitted curve in the direction sought with a large enough effect; inconclusive = small, poorly fitted or top-dose-only effect, or another doubt; inactive = no such curve, though single readings can be large; an effect the other way counts as inactive or inconclusive.

SMILES	SARS PLP yeast	Pf growth 96h	AMA1-RON2 inh	Pf growth 48h	CHX counter	Shiga inhibitor
CCS(=O)(=O)N1CCC2(CC1)OCCN2S(=O)(=O)c1ccc(C)cc1	-8%	-31%	17%	1%	.	.
COc1ccc(C(=O)N/C(=C\c2cccc3ccccc23)C(=O)NCCc2c[nH]c3ccccc23)cc1OC	0%	5.9µM*	-16%	2.9µM*	10	20
COC(=O)C1=C(c2ccc(OCc3ccccc3)cc2)C[C@@H]2CC[C@H]1N2C(=O)NCc1ccc([N+](=O)[O-])cc1	2%	.	-16%	.	.	.
Cn1c(S(=O)(=O)Cc2ccc(Cl)cc2)nc2ccccc21	-1%	2%	0%	?	10	23
C[n+]1cn(Cc2cc(Cl)ccc2OC(F)F)c2ccccc21	1%	?	-7%	?	-1	-4
COc1ccc(CNC(=O)C2CCN(c3nccs3)CC2)cc1	-5%	.	3%	3%	-7	-5
O=C(NN1c2ccccc2CCc2ccccc21)c1ccccc1Br	-6%	12µM*	0%	?	-4	-20
COC(=O)C1=C(C)N(Cc2ccccc2)C(=NCC(C)C)N[C@H]1c1ccccc1	-3%	8.3µM*	-4%	?	-3	-4
Cc1ccc(-c2nn(-c3ccccc3)cc2/C=N/NC(=O)c2ccncc2)o1	-1%	24%	9%	10%	65*	58*
Cc1cc(C=O)c(C)n1-c1ccc2c(c1)OCO2	-1%	3.7µM*	-11%	0%	1	-3
Cc1ccc(NC(=O)CCC(=O)N2CCC(C)CC2)c([N+](=O)[O-])c1	?	-5%	9%	9%	3	-2
COc1ccc(O)c(-c2cc(-c3ccccc3[N+](=O)[O-])[nH]n2)c1	-3%	-5%	20%	31%	25*	-3
CC1(C)Cc2c(sc3nc(-c4cccs4)n(N)c(=O)c23)CO1	7%	.	4%	84%	36*	57
COc1ccc(-c2nn(CCC#N)cc2C(=O)Nc2ccccc2)cc1OC	1%	-12%	4%	72%	1	16
COCCCn1c(=S)[nH]c2sc3c(c2c1=O)CCCS3	0%	104%	31%	105%	40*	91*
COc1ccccc1CNC(=O)CCNC(=O)N1CC(=O)Nc2ccccc21	-2%	?	-8%	10%	-4	-7
O=C(Nc1nc2c(s1)CCCC2)c1ccc(Br)s1	6%	16%	-14%	-54%	42*	111*
COc1ccc(/C=N/NC(C)(C)C)c(OC)c1	1%	23%	-11%	-9%	-1	-6
CC1(C)CC(=O)c2c(O)cc(OCc3ccc(Br)cc3)cc2O1	-6%	75%	24%	.	49*	70*
COCCN(C(=O)CSc1nnc(C)n1-c1ccc(C)cc1)c1c(N)n(Cc2ccccc2)c(=O)[nH]c1=O	.	3%	-1%	-7%	.	.
COc1ccc(C(c2nnnn2CC2CCCO2)N2CCC(C(N)=O)CC2)cc1 (stereo not drawn)	-17%	-17%	1%	10%	-2	-2
Cc1nc2ccc([N+](=O)[O-])cc2c(=O)n1Cc1ccc([N+](=O)[O-])cc1	-6%	-17%	-2%	15%	-2	-7
COC(=O)C1=C(C)N(Cc2ccccc2)C(=NCc2cccc(C(F)(F)F)c2)N[C@H]1c1cccc(F)c1	-17%	?	11%	6.6µM*	-12	-17
COC(=O)c1ccc(CSc2ncnc3c2sc2nc(N4CCOCC4)c4c(c23)CCCC4)o1	.	.	-4%	.	.	.
O=C(c1ccc(COc2c(F)c(F)c(F)c(F)c2F)o1)N1CCOCC1	-6%	13µM*	-3%	5%	-2	10
SMILES	SARS PLP yeast	Pf growth 96h	AMA1-RON2 inh	Pf growth 48h	CHX counter	Shiga inhibitor
COCCNC(=O)/C(C#N)=C/c1c(N2CCN(c3ccccc3)CC2)nc2c(C)cccn2c1=O	-2%	?	6%	13µM*	-6	-7
CCOc1cc(/C=N/NC(=O)CSc2nncn2C)ccc1OCc1ccccc1	15%	?	2%	-18%	-3	16
Cc1cccc(NC(=O)c2sc3nc(N)c(C#N)cc3c2N)c1	24%	?	-10%[11.6 µM]	?	31*	72*
COc1ccc(C)cc1NC(=O)C1CCN(S(=O)(=O)c2ccc3c(c2)NC(=O)CO3)CC1	4%	54%	1%	-25%	-7	2
Cn1nc(C2CC2)cc1NC(=O)C1(C)CCN1C(=O)Cc1ccc(-c2ccccc2)cc1 (stereo not drawn)	.	.	-13%	.	.	.
Cc1csc(N/N=C/c2ccc([N+](=O)[O-])cc2)n1	-3%	?	79%	67%	32*	67*
CCN1C(=O)N(C)[C@@H](c2ccccc2)C(C(=O)OC)=C1C	-6%	-23%	-5%	?	21*	2
O=C(/C=C/c1ccc([N+](=O)[O-])cc1)N1CCN(S(=O)(=O)c2cccs2)CC1	1%	-5%	-1%	28%	1	-9
O=C1c2ccccc2C(Nc2ccc3c(c2)OCO3)N1Cc1ccc2c(c1)OCO2 (stereo not drawn)	-27%	3.3µM*	-21%	9.3µM*	38*	20
CC(C)CNC(=O)CN(c1cccc(Cl)c1)S(C)(=O)=O	0%	3%	8%	1%	-3	-7
COc1nc(N/N=C/c2ccc(-c3ccccc3[N+](=O)[O-])o2)nc(N2CCOCC2)n1	9%	?	20%	14%	70*	110*
Cc1ccc(-c2nnc(N3CCN(C(=O)c4cccs4)CC3)c3ccccc23)cc1	-1%	4.7µM*	-8%	8.3µM*	2	-6
Cc1ccc(C)c(OCC(=O)NCCN(C)C)c1	0%	?	2%	.	-5	-14
O=C(NNc1ncnc2ccccc12)c1cccc(Cl)c1	1%	60%	81%	65%	31*	52*
CCOC(=O)c1c(NC(=O)CCl)sc(CN(C)C)c1-c1ccccc1	2%	?	9%	13µM*	-2	-11
C(=N\N(c1ccccc1)c1ccccc1)/c1ccc2c(c1)OCO2	-14%	?	-7%	?	-2	-13
Cc1ccccc1-c1nc2sc3c(c2c(=O)n1N)CCCC3	-15%	4.7µM*	-1%	.	43*	75*
Cc1cccn2c(=O)c(/C=C(\C#N)C(N)=O)c(Oc3ccccc3)nc12	2%	-25%	4%	?	-2	-14
COc1ccc(N2CCN(c3nccs3)CC2)cc1	-1%	90%	-12%	74%	37*	72*
COc1ccc([C@H]2CC(=O)C=C(c3ccc(C)c4ccccc34)C2)cc1	5%	1.2µM*	11%	?	.	.
CCOC(=O)Cc1c(C)nc2c(-c3ccccc3)c(-c3ccccc3)[nH]n2c1=O	1%	?	39%	-19%	-2	-14
Cc1ccc(OCc2ccc(C(=O)N3CCCC3)o2)cc1C	-20%	-4%	-12%	?	34*	76*
CNCCCCOc1ccccc1-c1ccccc1	0%	16%	?	-15%	-4	-20
CC(C)CC(NC(=O)C(NC(=O)C1OC2OC(C)(C)OC2C2OC(C)(C)OC12)C(C)C)C(=O)O (stereo not drawn)	14%	5%	13%	-4%	-2	-6
CCN(c1ccccc1)S(=O)(=O)c1ccc(Cl)c(C(=O)NC2CCN(Cc3ccccc3)CC2)c1	.	.	-2%	.	.	.
C/C(CC(=O)Nc1cccc(Br)c1)=N\NC(=O)c1ccc(O)cc1O	11%	-17%	65%	12%	31*	65*
